Source: PubChem BioAssay (NCATS)
Where “and” joins values, the source holds several entries; their conditions need not be identical. Equal values may be shown once. Results filed as inconclusive are left out. Calls of active or inactive are those of the source. Unless noted, calls come from the whole dose curve; as a rule, active = well fitted curve in the direction sought with a large enough effect; inconclusive = small, poorly fitted or top-dose-only effect, or another doubt; inactive = no such curve, though single readings can be large; an effect the other way counts as inactive or inconclusive.

How the values were obtained:
[1] = biological target: Cellular tumor antigen p53 (Homo sapiens) (UniProt P04637); assay: Primary qHTS for small molecule compounds that upregulate eGFP-tagged delta133p53alpha (in N-terminal) cells. (AID 2060322); details: NCI-H358 eGFP-delta133p53alpha fluorescence, 24 h; activation: hits give high values;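 note: 0% = DMSO vehicle and 100% = reference activator; nearly all actives have a fitted effect of over 75% in size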
Outline: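 NCI-H358 cells pre-induced 24 h with 10 ng/ml doxycycline to express N-terminal eGFP-delta133p53alpha, then dosed 24 h at 37C without doxycycline; fixed, Hoechst-stained, GFP intensity by laser scanning cytometry, normalized to DMSO (0%) and 57.5 uM 5-azacytidine (100%).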

[2] = biological target: Cellular tumor antigen p53 (Homo sapiens) (UniProt P04637); assay: Primary qHTS for small molecule compounds that upregulate eGFP-tagged delta133p53alpha (in C-terminal) cells. (AID 2060324); details: NCI-H358 delta133p53alpha-eGFP (C-terminal tag), GFP fluorescence imaging, 24 h; series mostly up to 57.5 µM; note: potency is the fitted concentration of half-maximal effect
Outline: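 C-terminal eGFP-tagged delta133p53alpha NCI-H358 line; dox-induced (100 ng/ml, 24 h) then plated without dox; compounds pinned in titration, 24 h 37 °C/5% CO2; PFA fix, Hoechst nuclei; GFP by LSC.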

[3] = biological target: Aldehyde dehydrogenase, mitochondrial (Homo sapiens) (UniProt P05091); assay: qHTS for Inhibitors of the Aldehyde Dehydrogenase Family (ALDH2) Validation screens (AID 2061302; active = well fitted inhibition curve with a large enough effect; title and protocol of this record describe different tests;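 note: plate controls were DMSO vehicle for no effect and maximal DPI positive control response for full effect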); details: ALDH inhibition qHTS; series mostly up to 42.6 µM
[4] = biological target: Retinaldehyde dehydrogenase 3 (Homo sapiens) (UniProt P47895); assay: qHTS for Inhibitors of the Aldehyde Dehydrogenase Family (ALDH1A3) Validation screen (AID 2061312); details: ALDH1A3 enzyme inhibition qHTS validation, fluorescence; series mostly up to 84.7 µM; note: % is set by controls: 0 for no effect and ±100 for the full control effect; nearly all actives have a fitted effect of over 45% in size
[5] = BET inhibitor-based combinations targeting novel dependencies in MECOM-rearranged (r) AML: SET-2 cell line (AID 2202231); details: SET-2 AML cells viability, CellTiter-Glo luminescence, 48 h; viability: hits give low values, concentration not given here;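 note: plate controls were DMSO treated cells for no effect and wells without cells for full effect; nearly all actives have a fitted effect of over 35% in size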
Outline: (§1)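 A 48 hr incubation preceded viability reading by CellTiter-Glo, with 15 min room-temperature development. Dose series had 11 points; normalization used DMSO and empty wells; AUC was computed and mean-centered per line as Z-AUC.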

[6] = BET inhibitor-based combinations targeting novel dependencies in MECOM-rearranged (r) AML: OCI-AML3 cell line (AID 2202232); details: CellTiter-Glo luminescence, 48 h; Potency: OCI-AML3 viability; series mostly up to 46 µM;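 note: plate controls were DMSO vehicle wells for no effect and wells without cells for full effect; nearly all actives have a fitted effect of over 35% in size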
Outline: as §1

[7] = BET inhibitor-based combinations targeting novel dependencies in MECOM-rearranged (r) AML: MV-4-11 cell line (AID 2202233); details: MV-4-11 AML viability, CellTiter-Glo luminescence, 48 h; series mostly up to 46 µM;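 note: plate controls were DMSO for no effect and blank wells for full effect; nearly all actives have a fitted effect of over 45% in size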
Outline: (§2)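 Each compound is tested in an 11-point concentration series against 500 seeded cells/well for 48 hr. The luminescent viability signal is normalized to DMSO and blank wells, then reduced to AUC and a cell-line-centred Z-AUC.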

[8] = BET inhibitor-based combinations targeting novel dependencies in MECOM-rearranged (r) AML: HNT-34 cell line (AID 2202234); details: HNT-34 AML viability, CellTiter-Glo luminescence, 48 h; series mostly up to 46 µM;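 note: plate controls were vehicle wells for no effect and cell-free wells for full effect; nearly all actives have a fitted effect of over 35% in size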
Outline: as §2

[9] = BET inhibitor-based combinations targeting novel dependencies in MECOM-rearranged (r) AML: UCSD-AML1 cell line (AID 2202235); details: UCSD-AML1 AML cells viability, CellTiter-Glo, 48 h; series mostly up to 46 µM;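 note: plate controls were DMSO vehicle wells for no effect and blank wells for full effect; nearly all actives have a fitted effect of over 40% in size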
Outline: as §2

[10] = BET inhibitor-based combinations targeting novel dependencies in MECOM-rearranged (r) AML: AML-191 cell line (AID 2202236;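 note: plate controls were vehicle wells for no effect and wells without cells for full effect; nearly all actives have a fitted effect of over 35% in size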); details: AML-191 viability, CellTiter-Glo luminescence, 48 h; series mostly up to 46 µM
Outline: as §1

Cellular tumor antigen p53 (Homo sapiens), sequence (P04637 whole entry, looked up): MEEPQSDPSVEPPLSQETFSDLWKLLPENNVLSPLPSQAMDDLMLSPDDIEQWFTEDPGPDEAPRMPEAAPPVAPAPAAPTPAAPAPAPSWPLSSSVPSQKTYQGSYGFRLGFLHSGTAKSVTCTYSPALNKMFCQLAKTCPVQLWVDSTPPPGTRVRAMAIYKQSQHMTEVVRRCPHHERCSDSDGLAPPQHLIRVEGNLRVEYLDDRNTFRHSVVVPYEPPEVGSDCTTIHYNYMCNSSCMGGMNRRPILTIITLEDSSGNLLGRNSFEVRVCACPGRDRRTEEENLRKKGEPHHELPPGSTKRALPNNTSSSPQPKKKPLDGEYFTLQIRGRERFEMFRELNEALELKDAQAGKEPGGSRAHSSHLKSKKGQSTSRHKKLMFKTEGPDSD

NS(=O)(=O)C#Cc1ccccc1
inactive: activation [1] 60.6% | Potency [3] | Potency [4]
active: Potency [2] 30.1 µM

CNC(=O)c1cc2c(cn1)[nH]c1ccccc12
inactive: activation [1] 11.5% | Potency [2] | Potency [3] | Potency [4]

Cn1c(=O)[nH]c2ncn(C)c2c1=O
inactive: activation [1] -21.1% | Potency [2] | Potency [3] | Potency [4]

CC(=O)O[C@H]1C[C@@H]2CC[C@@H]3[C@H](CC[C@@]4(C)[C@H]3C[C@H]([N+]3(C)CCCCC3)[C@@H]4OC(C)=O)[C@@]2(C)C[C@@H]1[N+]1(C)CCCCC1
inactive: activation [1] -16.6% | Potency [2] | Potency [3] | Potency [4]

NCCCCN
inactive: activation [1] 16% | Potency [2] | Potency [3] | Potency [4]

NC(=O)CC[C@H](N)C(=O)O
inactive: activation [1] 18.7% | Potency [2] | Potency [3] | Potency [4]

N[C@@H](Cc1cnc[nH]1)C(=O)O
inactive: activation [1] 30.1% | Potency [2] | Potency [3] | Potency [4]

CCn1ccnc1CC1COc2ccccc2O1 (stereo not drawn)
inactive: activation [1] -21.8% and 27.7% | Potency [2] | Potency [3] | Potency [4]

NCCSSCCN
inactive: activation [1] 43.3% | Potency [2] | Potency [3] | Potency [4]

CC(=O)N[C@@H](Cc1c[nH]c2ccccc12)C(=O)OCc1cc(C(F)(F)F)cc(C(F)(F)F)c1
inactive: activation [1] -29.2% | Potency [2] | Potency [3] | Potency [4]

NC(N)=N/N=C/c1c(Cl)cccc1Cl
inactive: activation [1] 35% | Potency [2] | Potency [3] | Potency [4]

CC(=O)Nc1nnc(S(N)(=O)=O)s1
inactive: activation [1] 21.8% and -10.7% | Potency [2] | Potency [3] | Potency [4]

O=C(CCCCCN1CCN(c2ccccc2-c2ccccc2)CC1)NC1CCCc2ccccc21 (stereo not drawn)
inactive: activation [1] -20.9% | Potency [2] | Potency [3] | Potency [4]

COCCOc1cc2nc[nH]c(=O)c2cc1OCCOC
inactive: activation [1] -30.8% | Potency [2] | Potency [3] | Potency [4]

CC(C)[N+](C)(CCOC(=O)C1c2ccccc2Oc2ccccc21)C(C)C
inactive: activation [1] 18.6% and -22.6% | Potency [2] | Potency [3] | Potency [4]

CCCCNc1c(C(=O)OCC)c(C)nc2c1cnn2CC
inactive: activation [1] 8.47% and 3.05% | Potency [2] | Potency [3] | Potency [4]

NC(=O)c1cn(Cc2c(F)cccc2F)nn1
inactive: activation [1] -12.6% and -6.02% | Potency [2] | Potency [3] | Potency [4]

Nc1nc2c(ncn2COC(CO)CO)c(=O)[nH]1
inactive: activation [1] -11.7% | Potency [2] | Potency [3] | Potency [4] | viability [5] 113% | Potency [6] | Potency [7] | Potency [8] | Potency [9] | Potency [10]
